Results: the supplement of paper PMC3334620
Whole data set: some 33,000 sequences, median “E-score (-0.5 to 0.5)” near -0.021, cut for the highest 2% near 0.32. Only a selection was taken, and the highest values are over-represented in it overall.

Target: T1, Zap1 (UniProt P47043)
T1 sequence: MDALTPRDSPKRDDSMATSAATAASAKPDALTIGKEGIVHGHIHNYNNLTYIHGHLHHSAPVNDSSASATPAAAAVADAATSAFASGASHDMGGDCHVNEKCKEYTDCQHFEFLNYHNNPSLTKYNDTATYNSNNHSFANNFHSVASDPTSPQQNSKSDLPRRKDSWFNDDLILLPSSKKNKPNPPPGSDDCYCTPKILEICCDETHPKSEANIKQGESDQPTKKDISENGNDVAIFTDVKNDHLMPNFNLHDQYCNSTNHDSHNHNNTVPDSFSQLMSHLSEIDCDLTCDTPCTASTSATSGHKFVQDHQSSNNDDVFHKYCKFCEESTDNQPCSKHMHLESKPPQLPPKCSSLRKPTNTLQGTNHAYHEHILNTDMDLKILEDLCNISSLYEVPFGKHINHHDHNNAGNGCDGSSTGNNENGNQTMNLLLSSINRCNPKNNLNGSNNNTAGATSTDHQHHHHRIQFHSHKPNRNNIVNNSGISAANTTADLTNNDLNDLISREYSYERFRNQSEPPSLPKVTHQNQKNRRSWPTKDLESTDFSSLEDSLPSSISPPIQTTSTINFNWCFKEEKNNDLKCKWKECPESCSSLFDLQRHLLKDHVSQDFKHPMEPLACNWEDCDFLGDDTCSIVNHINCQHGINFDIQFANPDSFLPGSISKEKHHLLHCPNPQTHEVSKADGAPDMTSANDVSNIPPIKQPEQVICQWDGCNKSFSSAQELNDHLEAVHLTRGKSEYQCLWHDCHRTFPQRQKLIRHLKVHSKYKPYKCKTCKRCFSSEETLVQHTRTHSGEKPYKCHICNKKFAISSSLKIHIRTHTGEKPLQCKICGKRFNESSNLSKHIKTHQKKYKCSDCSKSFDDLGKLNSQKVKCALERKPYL
Test: PBM E-score (8-mer binding enrichment) (E-score (-0.5 to 0.5)); higher = stronger / more preferred TF binding
Conditions: protein concentration: 200 nM; construct: GST-full length
Procedure, shortened: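 Bound GST-tagged yeast transcription factors, applied at about 100-200 nM to double-stranded universal all-10-mer Agilent arrays, were detected with fluorescent anti-GST. Scans were normalised with masliner. A modified Wilcoxon-Mann-Whitney statistic, the E-score, was assigned to each ungapped eight-base word pooled with its reverse complement by the Universal PBM Analysis Suite.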

Sequence | PBM E-score
CTCTGCAG | -0.126
AGGGTTGC | 0.46
GATGGTGA | -0.0368
CCTCTTGA | 0.148
CCACAAAA | 0.237
GGCCTTAA | 0.319
GCGGGTAC | 0.256
CAAGATGC | -0.0715
CTCGTAAG | 0.215
AAGACCAC | 0.0451
ACCTTGGA | 0.195
AAGGTCAA | 0.279
AGATTAAA | 0.2
AGCAATGC | -0.0926
AGGGAGAG | -0.0798
CATCAGCG | -0.182
CAGGGTCC | 0.14
CCGTTACA | 0.061
AACCCCAC | 0.344
CCCCCTAG | -0.343
CCCCAGTA | -0.0431
ACTAACCG | 0.144
GTGACCAC | 0.344
CAACGCGC | 0.0876
GAGGGTGA | 0.126

Sequence | PBM E-score
AGGGTCCG | -0.0112
AACCTAGG | 0.232
AGTAGCGG | -0.125
GATCAACC | -0.0383
CCAGGGAC | -0.163
AAATAGCA | -0.171
GAATAACA | 0.181
ATGGTTAC | 0.471
GGTTAAAC | 0.356
CCAAAAGG | 0.337
CCCCTACG | -0.117
CCAGGTAA | 0.041
CATAGATC | -0.0935
CGGGTAAA | 0.144
GCATGGAA | -0.169
ACAATAGG | -0.0709
GAGACCTC | 0.0168
GGACCCTA | 0.159
ACCCCTTC | 0.234
CGTTACAA | 0.121
GATGGGCC | -0.145
AACCTCTC | 0.349
GACCCGAA | 0.175
CAGTAACA | -0.0862
AACCGCGG | 0.374

Sequence | PBM E-score
ACCCCTCG | 0.347
AGTTACGA | 0.226
AGGGTTTA | 0.315
ATCCTCAC | 0.0272
CCTCTGAA | -0.072
AACCCCAT | 0.359
GGTCCTAC | -0.105
CATATATA | 0.13
TCCCTCCA | -0.134
AACCTGAA | 0.144
CGAGCTAA | -0.031
ATAACCGG | 0.387
AGGTATAA | 0.317
AGTAACTA | 0.219
CAACCCTG | 0.419
GCCAGGGC | -0.128
CAGATGAA | -0.103
TTCTTAAA | -0.028
ATGTCACG | -0.195
ACCGTTAA | 0.256
GATCATTA | 0.0548
AACTAAAC | 0.181
AGGGTCGG | 0.126
GGAACCTA | 0.146
CTTGTTGA | 0.124

Sequence | PBM E-score
CAACCCCA | 0.42
ATTGCGGG | 0.11
AAGTTCAG | -0.0476
ACACTCAA | 0.139
TAAAGGAA | 0.00829
CTCCATGC | -0.229
GGTAATAC | 0.248
AGTTACTA | 0.129
CAGGGTCG | 0.275
TAACCCAA | 0.424
TAACCGTA | 0.31
CAATAACG | 0.138
GTAATGCA | -0.157
ACCCCCTC | -0.0959
CGCGGTTC | 0.181
GAAAGGTC | 0.294
AGGTGACA | 0.0888
CCTAACCC | 0.264
GTGGTTAA | 0.406
AGGGACTA | -0.104
AACAGATG | -0.00675
AACGGTTA | 0.397
ATTCTCTC | -0.0801
CAGGGTAC | 0.437
CGCAAACC | 0.0968

Sequence | PBM E-score
CAAGGCGC | -0.141
CAGCAGCA | -0.198
CATGAAAC | 0.0838
CATGGTGA | 0.0149
AATATCCT | 0.00302
AACCCGGG | 0.324
GCTCTTGA | -0.213
TCTAACCA | 0.231
TCCCTACA | -0.0805
GTGTTAAA | 0.0467
ATAAAGCA | -0.0384
CGATCTGA | -0.0395
CGGACTTC | -0.17
ACACGCTA | -0.194
ACCATTTC | 0.126
ACCCTCTA | 0.355
CAGTTACC | 0.208
ATGAATGG | 0.203
CGGATTCC | -0.0353
ACGTACCG | -0.111
CAGGTACG | 0.0402
TGGGTTAA | 0.359
GGTTGTAA | 0.278
CTGTTATC | 0.0763
GCTTTACA | -0.0896

Sequence | PBM E-score
CCTTCACA | 0.0885
ATTGGTTC | 0.141
AACCTTGT | 0.229
CCTACCTC | 0.125
CCCCATTC | -0.0769
CAGGTTGG | 0.0671
CGTAGACC | -0.109
AGGGTTCC | 0.354
GCTATCGA | -0.0297
AAACCAGA | 0.165
CCCAACCC | 0.163
AACCGGTC | 0.14
ACCAAATC | 0.0501
AAGGTTGA | 0.149
GAGGTACC | 0.432
AGCGTACT | -0.127
CTACCTAG | 0.104
ATTAACCC | 0.334
AGCCTGAT | -0.177
GCATAGGA | -0.135
GGTTAGTA | 0.325
CAATTCCG | -0.00437
ACGACCCA | 0.2
TCTTGGAA | 0.089
TAGCCTAA | -0.0154

Sequence | PBM E-score
CGGGTCAA | 0.163
ACGGTACC | 0.399
AAGTTACT | -0.0263
AACCGGTG | -0.0964
CCCTTATA | 0.15
AGCGCACT | -0.293
AAACGCCG | -0.159
TAACCAAA | 0.386
ACCCCGAA | 0.384
AGTGCCCG | -0.203
CCACAAAC | 0.147
AAGCCTGT | -0.128
CCTCAATA | 0.0804
TCAAAAAA | 0.202
GGAACACC | 0.105
GGTTACTA | 0.447
ACCCCATA | 0.373
GAACCCTA | 0.272
CGCCAGCG | -0.255
ATACCCGC | 0.314
AAAGGTAG | 0.247
